Experimental findings from PubChem BioAssay are described below.

Assay [1] in a line: anti-His antibody binders, primary screen, artefact control for SMM control protein annotation, biochemical, small-molecule microarray, 635 nm fluorescence (AID 1128).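 Further: score merges feature fluorescence with signal-to-noise for each printed compound spot.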 The conditions noted are these: anti-His Alexa647 antibody binding, higher = more signal.
Assay [2] concerns Human papillomavirus type 1a E7 protein (residues 1-88). As to the kind of experiment: HPV1a E7 small-molecule binders, primary screen, biochemical, small-molecule microarray, residues 1-88, 635 nm (AID 1129). The conditions noted are these: small-molecule microarray binding, fluorescence 635 nm; higher = more signal.
The target in assay [3] is Focal adhesion kinase 1 (Homo sapiens) (UniProt Q05397). As to the kind of experiment: small-molecule microarray binders of FAK, primary screen, biochemical, 635/667 nm fluorescence, BSA, DTT (AID 1130).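 Further: composite of spot emission at 667 nm and signal to noise over triplicate slides.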 The conditions noted are these: PTK2 binding, 635 nm fluorescence, higher = more signal.
In assay [4] the test system is Fibrinogen (Alexa647-labelled). As to the kind of experiment: fibrinogen binders on compound microarrays, profiling panel, artefact control for SMM control-protein annotation, biochemical, small-molecule microarray, 635/667 nm fluorescence (AID 1131).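 Further: z-score merges 667 nm fluorescence with per-spot signal-to-noise over triplicate slides.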 The conditions noted are these: fibrinogen-A647 binding fluorescence, higher = more signal.
For assay [5], the target named is Follistatin (Homo sapiens) (UniProt P19883). As to the kind of experiment: follistatin binders on small-molecule microarrays, primary screen, biochemical, small-molecule microarray, 635/667 nm fluorescence (AID 1132). The conditions noted are these: FST binding, 635 nm fluorescence, higher = more signal.
For assay [6], the target named is Fibroblast growth factor 2 (Homo sapiens) (UniProt P09038). In words: FGF2 binders on small-molecule microarrays, primary screen, biochemical, small-molecule microarray, 635/667 nm fluorescence (AID 1133). The conditions noted are these: small-molecule microarray binding, FGF2, fluorescence 635/667; higher = more signal.
The nature of assay [7]: mitochondrial membrane potential change in A549 cells, profiling panel, cell-based, JC-1 fluorescence, basal, 24 h, 100 nL (AID 1138).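 Further: A549 lung adenocarcinoma cells under basal conditions with no added stimulus; test concentration not given here.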 The conditions noted are these: higher = more signal.
The next assay deals with Lefty1. In words: Lefty1 binders on small-molecule microarrays, primary screen, biochemical, small-molecule microarray, 635/667 nm fluorescence (AID 1139). The conditions noted are these: small-molecule microarray binding, fluorescence 635/667; higher = more signal.
In assay [8] the test system is wheat germ agglutinin (Triticum aestivum), Alexa647-labelled. In words: wheat germ agglutinin binders on compound microarrays, profiling panel, artefact control for SMM control-protein annotation, biochemical, small-molecule microarray, 635/667 nm fluorescence (AID 1140).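 Further: score merges 667 nm feature emission with signal to noise over triplicate slides.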 The conditions noted are these: WGA-A647 binding, 635 nm fluorescence, higher = more signal.
Assay [9] concerns the target Luciferin 4-monooxygenase (Photinus pyralis) (UniProt P08659). In words: firefly luciferase enzyme inhibitors, primary screen, biochemical, luminescence, purified enzyme, 2006 set (AID 1141).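 Further: cell-free assay with purified firefly luciferase at 100 ng per well in PBS; test concentration not given here.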 The conditions noted are these: SteadyGlo luminescence, 30 min, higher = more signal, called active from +8 up or from −8 down.
For assay [10], the system named is Wnt5a (protein binding on small-molecule microarray). In words: Wnt5a binders on small-molecule microarray, primary screen, biophysical, 635/667 nm fluorescence (AID 1142).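 Further: fluorescence read at 667 nm with signal to noise per printed feature.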 The conditions noted are these: 635 nm fluorescence, higher = more signal.
A short description of assay [11]: cell viability in Huh7 cells, primary screen, cytotoxicity control for HCV replication inhibitor project, CellTiter-Glo luminescence, basal, 48 h (AID 1143).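 Further: Huh7 hepatoma cells carrying a hepatitis C replication reporter with no stimulus; test concentration not given here.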 The conditions noted are these: Huh7 HCV replicon, higher = more signal, called active from +8 up or from −8 down. A general note: ATP-based viability assays read luminescence as a measure of living cells.
Assay [12] can be described thus: P. aeruginosa biofilm formation inhibitors, primary screen, PAO1 strain, BacTiter-Glo luminescence, LB-PBS (AID 1144). The conditions noted are these: 12 h, higher = more signal.
The nature of assay [13]: CREB reporter modulators without forskolin, primary screen, cell-based, PC12, CRE-LacZ reporter, unstimulated (AID 1145). The conditions noted are these: no forskolin, luminescence, 4.5 h, higher = more signal, called active from +8 up or from −8 down.
Assay [14] is described as follows: CREB reporter modulators under forskolin, primary screen, cell-based, PC12, CRE-LacZ reporter, forskolin-stimulated (AID 1146).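 Further: PC12 cells with 6xCRE LacZ reporter stimulated by forskolin 10 µM; beta-galactosidase reporter signal reflecting CREB driven transcription.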 The conditions noted are these: luminescence, 4.5 h, higher = more signal, called active from +8 up or from −8 down.
The target of assay [15] is Streptavidin (Streptomyces avidinii) (UniProt P22629). As to the kind of experiment: streptavidin binders on small-molecule microarray, primary screen, artefact control for SMM compound annotation, biophysical, 635/667 nm fluorescence (AID 1147).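 Further: signal reflects streptavidin binding to arrayed compounds as a control protein.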 The conditions noted are these: streptavidin binding, higher = more signal.
The nature of assay [16]: small-molecule binders of probe aInhba, primary screen, biochemical, small-molecule microarray, 635/667 nm fluorescence (AID 1148).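 Further: score merges 667nm spot fluorescence with signal-to-noise for antibody binding to printed compounds.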 The conditions noted are these: higher = more signal.
Assay [17] has as its target Torsin-1A (Homo sapiens) (UniProt O14656). As to the kind of experiment: torsin A binders from cell lysate, primary screen, small-molecule microarray, wild-type, 635/667 nm (AID 1149). The conditions noted are these: COS7 hTOR1A-WT lysate, 635 nm fluorescence, higher = more signal.
The target is the same in assay [18]. In words: small-molecule binders of mutant TOR1A in lysate, primary screen, cell lysate, small-molecule microarray, COS7 lysate, 635/667 nm fluorescence (AID 1150).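 Further: score pools 667 nm emission and signal to noise measuring lysate protein binding.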 The conditions noted are these: COS7 hTOR1A mutant lysate, 635 nm fluorescence, higher = more signal.
Assay [19] has as its system Sonic hedgehog protein (Shh). As to the kind of experiment: small-molecule binders of Shh protein, primary screen, biochemical, small-molecule microarray, 635/667 nm fluorescence (AID 1151).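 Further: Shh protein binding to compounds spotted on small-molecule microarray slides; score combines spot fluorescence intensity with signal-to-noise across triplicate slides.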 The conditions noted are these: small-molecule microarray binding, 635 nm fluorescence; higher = more signal.

Where “and” joins values, the source holds several entries; their conditions need not be identical. Equal entries are not always repeated. Calls of active or inactive are those of the source. Unless noted, how the calls were made is not given here.

Focal adhesion kinase 1 (Homo sapiens), sequence (Q05397 whole entry, looked up): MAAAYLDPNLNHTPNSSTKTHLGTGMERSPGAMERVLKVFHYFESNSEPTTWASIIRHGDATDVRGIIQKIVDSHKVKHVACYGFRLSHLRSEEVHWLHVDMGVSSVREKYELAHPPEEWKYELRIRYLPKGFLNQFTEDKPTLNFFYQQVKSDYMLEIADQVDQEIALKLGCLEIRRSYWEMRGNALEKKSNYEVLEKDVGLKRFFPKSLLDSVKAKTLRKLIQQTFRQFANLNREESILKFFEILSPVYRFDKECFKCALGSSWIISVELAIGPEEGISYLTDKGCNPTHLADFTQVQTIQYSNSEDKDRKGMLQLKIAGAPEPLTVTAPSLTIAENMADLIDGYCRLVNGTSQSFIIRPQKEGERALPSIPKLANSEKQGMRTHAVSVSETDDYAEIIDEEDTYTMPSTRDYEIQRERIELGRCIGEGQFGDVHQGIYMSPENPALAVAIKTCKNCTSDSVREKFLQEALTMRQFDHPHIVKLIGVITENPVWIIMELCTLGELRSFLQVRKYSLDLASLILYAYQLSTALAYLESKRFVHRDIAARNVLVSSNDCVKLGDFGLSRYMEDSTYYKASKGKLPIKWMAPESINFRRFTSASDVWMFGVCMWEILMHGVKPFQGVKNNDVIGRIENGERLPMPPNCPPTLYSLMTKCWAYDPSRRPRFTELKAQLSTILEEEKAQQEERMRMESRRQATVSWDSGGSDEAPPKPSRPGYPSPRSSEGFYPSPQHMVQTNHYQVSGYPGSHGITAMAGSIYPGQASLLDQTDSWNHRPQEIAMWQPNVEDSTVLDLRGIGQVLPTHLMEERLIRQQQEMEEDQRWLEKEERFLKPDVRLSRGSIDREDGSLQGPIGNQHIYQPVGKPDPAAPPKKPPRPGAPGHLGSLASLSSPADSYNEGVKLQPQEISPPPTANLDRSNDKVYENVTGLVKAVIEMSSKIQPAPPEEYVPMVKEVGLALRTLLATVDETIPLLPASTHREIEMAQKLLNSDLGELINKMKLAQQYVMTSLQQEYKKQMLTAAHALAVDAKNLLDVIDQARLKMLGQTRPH
Torsin-1A (Homo sapiens), sequence (O14656 whole entry, looked up): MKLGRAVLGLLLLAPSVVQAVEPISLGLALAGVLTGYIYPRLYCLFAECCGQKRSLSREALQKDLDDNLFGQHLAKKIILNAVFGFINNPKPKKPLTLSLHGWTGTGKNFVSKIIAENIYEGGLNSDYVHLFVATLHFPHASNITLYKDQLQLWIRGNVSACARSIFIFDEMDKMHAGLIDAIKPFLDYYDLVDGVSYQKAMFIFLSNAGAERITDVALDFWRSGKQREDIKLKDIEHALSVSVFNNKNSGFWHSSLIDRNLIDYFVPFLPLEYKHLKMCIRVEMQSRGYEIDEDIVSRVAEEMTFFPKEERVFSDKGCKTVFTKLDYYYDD
Streptavidin (Streptomyces avidinii), sequence (P22629 whole entry, looked up): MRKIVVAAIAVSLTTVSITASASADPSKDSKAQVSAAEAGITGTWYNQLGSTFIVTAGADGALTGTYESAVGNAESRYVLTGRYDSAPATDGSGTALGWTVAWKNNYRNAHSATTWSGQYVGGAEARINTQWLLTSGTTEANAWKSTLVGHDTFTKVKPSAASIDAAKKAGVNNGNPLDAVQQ
Follistatin (Homo sapiens), sequence (P19883 whole entry, looked up): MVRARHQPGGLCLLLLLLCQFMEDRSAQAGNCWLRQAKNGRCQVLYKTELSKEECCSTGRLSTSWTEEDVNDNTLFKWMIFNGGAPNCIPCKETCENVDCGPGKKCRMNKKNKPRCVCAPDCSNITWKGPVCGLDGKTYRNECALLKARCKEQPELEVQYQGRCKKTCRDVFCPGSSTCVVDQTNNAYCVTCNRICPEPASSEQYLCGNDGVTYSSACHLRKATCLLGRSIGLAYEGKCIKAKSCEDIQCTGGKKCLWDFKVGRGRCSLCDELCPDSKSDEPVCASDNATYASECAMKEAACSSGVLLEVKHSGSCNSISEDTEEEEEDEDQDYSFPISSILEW
Luciferin 4-monooxygenase (Photinus pyralis), sequence (P08659 whole entry, looked up): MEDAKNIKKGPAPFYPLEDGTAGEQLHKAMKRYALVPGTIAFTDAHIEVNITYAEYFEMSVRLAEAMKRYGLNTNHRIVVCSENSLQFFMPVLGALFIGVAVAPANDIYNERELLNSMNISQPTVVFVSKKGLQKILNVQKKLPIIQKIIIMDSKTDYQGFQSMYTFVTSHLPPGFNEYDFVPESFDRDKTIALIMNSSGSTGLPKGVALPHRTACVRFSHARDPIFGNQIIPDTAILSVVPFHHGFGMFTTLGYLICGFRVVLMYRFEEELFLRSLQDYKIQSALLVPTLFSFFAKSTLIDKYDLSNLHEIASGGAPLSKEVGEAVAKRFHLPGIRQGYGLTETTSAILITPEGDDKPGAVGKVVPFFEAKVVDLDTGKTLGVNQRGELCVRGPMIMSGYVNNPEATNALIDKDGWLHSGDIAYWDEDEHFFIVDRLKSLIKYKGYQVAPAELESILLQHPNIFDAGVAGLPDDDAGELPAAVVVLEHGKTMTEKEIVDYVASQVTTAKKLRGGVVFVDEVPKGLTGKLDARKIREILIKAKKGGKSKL
Fibroblast growth factor 2 (Homo sapiens), sequence (P09038 whole entry, looked up): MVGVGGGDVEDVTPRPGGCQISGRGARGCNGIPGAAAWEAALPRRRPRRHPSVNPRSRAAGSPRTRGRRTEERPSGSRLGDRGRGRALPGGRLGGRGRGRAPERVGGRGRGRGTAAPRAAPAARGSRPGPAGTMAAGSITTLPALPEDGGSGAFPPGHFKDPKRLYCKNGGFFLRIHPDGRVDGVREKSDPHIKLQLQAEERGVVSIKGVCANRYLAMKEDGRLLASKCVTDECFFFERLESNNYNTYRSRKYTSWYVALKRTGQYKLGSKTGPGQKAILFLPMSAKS

As for `Cc1ccc(S(=O)(=O)N[C@H]2COC(=O)[C@@H](C)COC(=O)[C@H](C)NC(=O)CC=C[C@H]2C)cc1`, the composite z-score in assay [1] is -0.293; in assay [2], -0.336; in assay [3] it was -0.295; in [4], -0.343; in [5], 0.162; in [6], 1.09. The composite z-score is 0.72 with Lefty1; -0.634 in [8]; 0.105 in [10]; -0.192 in assay [15]; -0.128 in [16]; -0.233 with Torsin-1A (Homo sapiens) [17]. Also, the composite z-score in the assay with Torsin-1A (Homo sapiens) [18] is -0.11; in assay [19], 0.837. In addition, the z-score in assay [7] is 0.637; in assay [9], -0.402 (inactive); in assay [11], 0.365 (inactive); in [12], -0.16 (inactive); in assay [13] it was -0.204 (inactive); in assay [14], -0.253 (inactive).

For the molecule `CO[C@H]1COC(=O)CC=C[C@H](C)[C@H](OC)COC(=O)[C@@H](C)COC(=O)CC=C[C@@H]1C`, the composite z-score is 0.155 and -0.15 in [1]; 0.151 and -0.833 in [2]; 0.445 and -0.105 in [3]; -0.77 and -1.28 in assay [4]; 1.13 and 0.8 in assay [5]; 0.651 and 0.402 in assay [6]. Moreover, the composite z-score in the assay on Lefty1 was 0.914 and 0.398; in assay [8], -0.464 and -0.424; in assay [10], -0.051 and -0.105; in assay [15], -0.313 and 0.0956; in assay [16] it was -0.195 and -0.224; in the assay with Torsin-1A (Homo sapiens) [17] it was 0.636 and 0.802. For the same molecule, the composite z-score in the assay with Torsin-1A (Homo sapiens) [18] is 0.269 and 1.17; in assay [19], 1.08 and 1.09. For the same molecule, the z-score in assay [7] was 0.597 and 1.4; in assay [9], -0.882 (inactive) and -1.16 (inactive); in [11], 1.08 (inactive) and -0.441 (inactive); in assay [12], -0.186 (inactive) and 0.0947 (inactive); in [13], -0.116 (inactive) and -1.19 (inactive); in assay [14], -0.689 (inactive) and -0.777 (inactive).

For `CC(C)OC(=O)C=C1C[C@@H](c2ccccc2)O[C@@H](c2ccccc2)O1`, the composite z-score in assay [1] was 0.871 and 1.47; in assay [2], 1.23 and 1.25; in [3] it was 0.255 and 0.796; in assay [4] it was 0.977 and 0.962; in [5], 1.26 and 1.31; in [6] it was 1.42 and 1.02. Further, the composite z-score with Lefty1 was 1.11 and 1.31; in assay [8] it was 0.824 and 1.3; in [10], 0.706 and 0.731; in [15] it was 1.35 and 1.85; in [16], 0.122 and 0.234; in the assay with Torsin-1A (Homo sapiens) [17], 1.55 and 1.19. Besides, the composite z-score in the assay with Torsin-1A (Homo sapiens) [18] is 1.57 and 1.46; in assay [19], 1.67 and 0.885. Also, the z-score in assay [7] was 1.55 and 0.229; in assay [9] it was 0.992 (inactive) and -0.692 (inactive); in [11] it was -1.4 (inactive) and -2.03 (inactive); in [12], -0.804 (inactive) and -1.18 (inactive); in assay [13] it was 0.836 (inactive) and -0.0879 (inactive); in assay [14], -0.127 (inactive) and 3.16 (inactive).
